Measured values from article PMC7862700, “An all-to-all approach to the identification of sequence-specific readers for epigenetic DNA modifications on cytosine”.

Assays:
Assay in all cases: DAPPL (digital affinity profiling via proximity ligation, sequencing); 10 mM Tris-HCl pH 7.5, 50 mM NaCl, 1 mM DTT, 4% glycerol, room temperature, 30 min; GST-TFs on glutathione beads, 16-mer random dsDNA library, 0.1% formaldehyde crosslink after washing; high values mean tight binding
Conditions in all cases: protein: recombinant; tags: N-terminal GST; dsDNA, one strand shown
FEV = target: T1, FEV (Homo sapiens, UniProt Q99581 1-238)
T1 sequence: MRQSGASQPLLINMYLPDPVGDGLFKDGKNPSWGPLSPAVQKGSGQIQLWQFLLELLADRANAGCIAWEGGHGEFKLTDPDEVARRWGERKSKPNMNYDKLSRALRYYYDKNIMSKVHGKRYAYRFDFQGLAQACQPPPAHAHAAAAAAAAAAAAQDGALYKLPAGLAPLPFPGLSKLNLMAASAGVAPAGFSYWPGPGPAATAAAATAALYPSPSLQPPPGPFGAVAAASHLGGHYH
Outline: (§1)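 GST fusions of human transcription factors were expressed in yeast and captured with glutathione beads. Once given DNA barcodes and pooled alongside a tag-only sample, they were incubated for 30 min at room temperature with 200 nmole of a random double-stranded 16-mer DNA library in Tris/NaCl/DTT/glycerol buffer, then washed, crosslinked (0.1% formaldehyde), proximity-ligated, PCR-amplified and sequenced on an Illumina NextSeq500. The binding signal of each hexamer is its read frequency for a factor divided by its frequency for the tag-only sample.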

ETV5 = ETV5 (Homo sapiens, UniProt P41161 1-510)
Outline: as §1

SPIC = target: T2, SPIC (Homo sapiens, UniProt Q8N5J4 1-248)
T2 sequence: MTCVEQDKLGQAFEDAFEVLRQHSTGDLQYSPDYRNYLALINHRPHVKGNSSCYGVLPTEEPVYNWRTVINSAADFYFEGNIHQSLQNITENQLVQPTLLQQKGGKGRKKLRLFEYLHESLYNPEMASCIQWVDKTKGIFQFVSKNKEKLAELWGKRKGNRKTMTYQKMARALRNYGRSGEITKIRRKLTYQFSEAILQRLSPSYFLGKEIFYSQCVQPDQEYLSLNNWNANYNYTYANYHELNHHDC
Outline: as §1

ELF4 = ELF4 (Homo sapiens, UniProt Q99607 1-663)
Outline: as §1

ELK4 = target: T3, ELK4 (Homo sapiens, UniProt P28324-2 1-405)
T3 sequence: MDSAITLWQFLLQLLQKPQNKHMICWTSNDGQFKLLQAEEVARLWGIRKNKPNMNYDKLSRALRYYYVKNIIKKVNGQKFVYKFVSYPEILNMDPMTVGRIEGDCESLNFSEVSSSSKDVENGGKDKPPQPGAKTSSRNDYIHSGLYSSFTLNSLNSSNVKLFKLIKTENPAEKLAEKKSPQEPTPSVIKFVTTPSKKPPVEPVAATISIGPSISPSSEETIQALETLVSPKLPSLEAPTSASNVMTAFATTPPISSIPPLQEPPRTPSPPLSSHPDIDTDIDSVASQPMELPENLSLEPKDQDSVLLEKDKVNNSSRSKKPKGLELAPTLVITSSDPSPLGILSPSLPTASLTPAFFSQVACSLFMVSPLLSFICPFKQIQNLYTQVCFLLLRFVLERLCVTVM
Outline: as §1

ETV2 = target: T4, ETV2 (Homo sapiens, UniProt O00321 1-342)
T4 sequence: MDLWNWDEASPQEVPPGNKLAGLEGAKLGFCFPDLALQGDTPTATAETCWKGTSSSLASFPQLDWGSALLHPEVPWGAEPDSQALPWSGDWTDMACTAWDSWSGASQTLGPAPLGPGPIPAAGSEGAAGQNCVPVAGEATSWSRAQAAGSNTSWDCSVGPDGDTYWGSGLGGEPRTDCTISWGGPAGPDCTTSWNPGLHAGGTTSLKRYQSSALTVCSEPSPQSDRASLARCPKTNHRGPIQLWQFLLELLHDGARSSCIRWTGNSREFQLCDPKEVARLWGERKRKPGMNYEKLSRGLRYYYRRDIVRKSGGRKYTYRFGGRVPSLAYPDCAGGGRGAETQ
Outline: as §1

ELF3 = target: T5, ELF3 (Homo sapiens, UniProt P78545 1-371)
T5 sequence: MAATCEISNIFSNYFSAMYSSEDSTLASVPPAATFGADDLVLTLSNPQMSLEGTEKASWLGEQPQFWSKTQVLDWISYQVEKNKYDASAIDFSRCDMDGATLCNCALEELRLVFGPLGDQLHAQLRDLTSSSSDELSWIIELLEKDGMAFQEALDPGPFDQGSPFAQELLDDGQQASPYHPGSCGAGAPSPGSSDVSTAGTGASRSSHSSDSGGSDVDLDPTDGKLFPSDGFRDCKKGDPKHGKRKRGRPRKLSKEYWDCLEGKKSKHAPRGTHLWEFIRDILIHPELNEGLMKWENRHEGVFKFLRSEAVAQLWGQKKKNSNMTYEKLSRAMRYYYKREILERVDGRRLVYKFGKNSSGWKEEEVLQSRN
Outline: as §1

ETV1 = ETV1 (Homo sapiens, UniProt P50549 1-477)
Outline: as §1

ERF = target: T6, ERF (Homo sapiens, UniProt P50548 1-548)
T6 sequence: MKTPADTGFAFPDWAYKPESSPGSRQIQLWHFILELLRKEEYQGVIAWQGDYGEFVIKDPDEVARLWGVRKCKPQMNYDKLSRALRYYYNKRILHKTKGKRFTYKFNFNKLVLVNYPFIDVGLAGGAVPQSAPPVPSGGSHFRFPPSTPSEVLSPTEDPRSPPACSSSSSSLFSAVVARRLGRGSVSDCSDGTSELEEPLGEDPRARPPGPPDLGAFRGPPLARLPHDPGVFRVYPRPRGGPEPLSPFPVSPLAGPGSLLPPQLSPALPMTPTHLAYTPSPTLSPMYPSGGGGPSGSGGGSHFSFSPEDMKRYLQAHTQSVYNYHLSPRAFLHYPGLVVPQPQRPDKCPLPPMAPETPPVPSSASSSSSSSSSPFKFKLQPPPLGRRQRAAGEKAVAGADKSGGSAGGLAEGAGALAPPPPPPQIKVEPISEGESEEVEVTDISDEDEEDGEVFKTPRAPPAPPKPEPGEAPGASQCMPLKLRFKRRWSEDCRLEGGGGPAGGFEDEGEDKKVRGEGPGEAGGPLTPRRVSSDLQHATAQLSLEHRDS
Outline: as §1

ETV3L = target: T7, ETV3L (Homo sapiens, UniProt Q6ZN32 1-361)
T7 sequence: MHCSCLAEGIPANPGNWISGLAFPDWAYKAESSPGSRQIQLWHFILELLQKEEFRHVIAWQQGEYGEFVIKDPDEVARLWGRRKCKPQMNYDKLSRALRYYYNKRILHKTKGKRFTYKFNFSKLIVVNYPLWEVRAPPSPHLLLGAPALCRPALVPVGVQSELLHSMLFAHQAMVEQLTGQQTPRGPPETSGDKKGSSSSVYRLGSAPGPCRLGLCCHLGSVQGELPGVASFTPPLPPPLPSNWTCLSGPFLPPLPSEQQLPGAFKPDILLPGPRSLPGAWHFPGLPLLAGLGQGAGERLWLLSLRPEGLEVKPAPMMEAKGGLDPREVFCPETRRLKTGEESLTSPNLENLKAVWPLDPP
Outline: as §1

ETS2 = target: T8, ETS2 (Homo sapiens, UniProt P15036 1-469)
T8 sequence: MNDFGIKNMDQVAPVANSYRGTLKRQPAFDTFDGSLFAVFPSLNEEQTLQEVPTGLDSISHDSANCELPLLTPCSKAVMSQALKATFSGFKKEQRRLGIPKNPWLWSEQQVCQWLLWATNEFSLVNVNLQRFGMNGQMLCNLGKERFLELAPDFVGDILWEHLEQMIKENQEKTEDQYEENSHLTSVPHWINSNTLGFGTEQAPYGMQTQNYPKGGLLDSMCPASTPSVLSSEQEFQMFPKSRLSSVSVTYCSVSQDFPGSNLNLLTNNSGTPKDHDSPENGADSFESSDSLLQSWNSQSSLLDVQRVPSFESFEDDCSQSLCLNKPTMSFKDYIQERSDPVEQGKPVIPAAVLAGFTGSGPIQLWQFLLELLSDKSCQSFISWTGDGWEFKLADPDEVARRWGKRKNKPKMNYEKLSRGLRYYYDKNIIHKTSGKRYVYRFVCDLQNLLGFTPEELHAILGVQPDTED
Outline: as §1

SPDEF = target: T9, SPDEF (Homo sapiens, UniProt O95238 1-335)
T9 sequence: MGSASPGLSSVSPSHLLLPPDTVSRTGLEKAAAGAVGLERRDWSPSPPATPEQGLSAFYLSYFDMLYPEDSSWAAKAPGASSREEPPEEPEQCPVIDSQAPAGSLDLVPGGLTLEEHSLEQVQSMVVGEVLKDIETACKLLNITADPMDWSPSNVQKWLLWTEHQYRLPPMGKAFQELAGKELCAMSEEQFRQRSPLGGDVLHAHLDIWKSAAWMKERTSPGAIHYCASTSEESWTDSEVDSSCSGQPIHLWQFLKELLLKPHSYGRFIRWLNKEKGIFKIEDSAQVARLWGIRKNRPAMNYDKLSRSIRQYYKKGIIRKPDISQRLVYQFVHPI
Outline: as §1

ETV7 = target: T10, ETV7 (Homo sapiens, UniProt Q9Y603 1-341)
T10 sequence: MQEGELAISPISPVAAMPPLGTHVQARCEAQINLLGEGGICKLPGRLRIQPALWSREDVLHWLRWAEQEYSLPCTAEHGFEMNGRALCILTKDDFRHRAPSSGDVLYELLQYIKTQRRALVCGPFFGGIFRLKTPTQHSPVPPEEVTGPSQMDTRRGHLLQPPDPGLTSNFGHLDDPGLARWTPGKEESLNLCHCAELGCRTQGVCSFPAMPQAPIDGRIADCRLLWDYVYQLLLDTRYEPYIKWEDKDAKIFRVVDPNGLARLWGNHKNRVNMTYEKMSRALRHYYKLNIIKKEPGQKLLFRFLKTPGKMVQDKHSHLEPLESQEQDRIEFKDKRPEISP
Outline: as §1

ELF5 = target: T11, ELF5 (Homo sapiens, UniProt Q9UKW6-2 1-255)
T11 sequence: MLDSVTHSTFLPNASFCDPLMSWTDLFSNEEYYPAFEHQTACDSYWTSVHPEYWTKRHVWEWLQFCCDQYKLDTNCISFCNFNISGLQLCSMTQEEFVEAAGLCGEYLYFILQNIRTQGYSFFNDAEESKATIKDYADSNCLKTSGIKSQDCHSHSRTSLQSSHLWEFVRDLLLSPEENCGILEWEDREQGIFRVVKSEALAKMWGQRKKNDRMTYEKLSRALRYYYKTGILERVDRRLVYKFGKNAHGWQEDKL
Outline: as §1

ETV3 = target: T12, ETV3 (Homo sapiens, UniProt P41162-2 1-143)
T12 sequence: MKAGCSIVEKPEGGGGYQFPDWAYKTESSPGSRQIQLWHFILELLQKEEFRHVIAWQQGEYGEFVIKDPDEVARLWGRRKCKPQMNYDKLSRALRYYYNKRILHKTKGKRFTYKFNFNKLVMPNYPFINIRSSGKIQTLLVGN
Outline: as §1

ETV6 = ETV6 (Homo sapiens, UniProt P41212 1-452)
Outline: as §1

ETV5, sequence (P41161 whole entry): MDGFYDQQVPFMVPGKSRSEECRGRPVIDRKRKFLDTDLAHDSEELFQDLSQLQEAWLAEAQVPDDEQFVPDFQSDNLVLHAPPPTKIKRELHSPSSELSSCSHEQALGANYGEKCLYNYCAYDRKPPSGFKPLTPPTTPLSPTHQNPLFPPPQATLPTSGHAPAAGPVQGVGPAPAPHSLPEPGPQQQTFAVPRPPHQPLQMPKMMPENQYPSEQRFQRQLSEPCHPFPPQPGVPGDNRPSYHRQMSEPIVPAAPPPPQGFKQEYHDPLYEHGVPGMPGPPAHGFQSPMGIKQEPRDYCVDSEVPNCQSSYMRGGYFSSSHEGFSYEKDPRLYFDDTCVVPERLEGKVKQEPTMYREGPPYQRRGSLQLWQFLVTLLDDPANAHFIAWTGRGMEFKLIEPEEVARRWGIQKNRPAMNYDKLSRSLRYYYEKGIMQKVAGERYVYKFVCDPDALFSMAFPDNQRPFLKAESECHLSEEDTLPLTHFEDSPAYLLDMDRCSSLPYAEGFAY
ETV1, sequence (P50549 whole entry): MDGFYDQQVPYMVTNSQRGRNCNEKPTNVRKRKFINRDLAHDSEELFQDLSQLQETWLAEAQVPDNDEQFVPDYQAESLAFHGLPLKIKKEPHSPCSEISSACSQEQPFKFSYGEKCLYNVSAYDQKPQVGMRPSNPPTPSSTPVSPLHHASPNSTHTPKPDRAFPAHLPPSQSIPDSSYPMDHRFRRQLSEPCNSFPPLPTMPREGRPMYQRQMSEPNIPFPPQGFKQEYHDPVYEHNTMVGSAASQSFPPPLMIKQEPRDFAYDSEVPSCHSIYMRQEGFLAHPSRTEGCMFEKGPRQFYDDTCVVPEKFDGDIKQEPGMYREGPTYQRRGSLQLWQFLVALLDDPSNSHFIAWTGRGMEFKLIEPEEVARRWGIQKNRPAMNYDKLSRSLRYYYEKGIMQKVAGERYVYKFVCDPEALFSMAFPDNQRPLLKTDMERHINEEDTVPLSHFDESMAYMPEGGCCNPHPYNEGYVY
ELF4, sequence (Q99607 whole entry): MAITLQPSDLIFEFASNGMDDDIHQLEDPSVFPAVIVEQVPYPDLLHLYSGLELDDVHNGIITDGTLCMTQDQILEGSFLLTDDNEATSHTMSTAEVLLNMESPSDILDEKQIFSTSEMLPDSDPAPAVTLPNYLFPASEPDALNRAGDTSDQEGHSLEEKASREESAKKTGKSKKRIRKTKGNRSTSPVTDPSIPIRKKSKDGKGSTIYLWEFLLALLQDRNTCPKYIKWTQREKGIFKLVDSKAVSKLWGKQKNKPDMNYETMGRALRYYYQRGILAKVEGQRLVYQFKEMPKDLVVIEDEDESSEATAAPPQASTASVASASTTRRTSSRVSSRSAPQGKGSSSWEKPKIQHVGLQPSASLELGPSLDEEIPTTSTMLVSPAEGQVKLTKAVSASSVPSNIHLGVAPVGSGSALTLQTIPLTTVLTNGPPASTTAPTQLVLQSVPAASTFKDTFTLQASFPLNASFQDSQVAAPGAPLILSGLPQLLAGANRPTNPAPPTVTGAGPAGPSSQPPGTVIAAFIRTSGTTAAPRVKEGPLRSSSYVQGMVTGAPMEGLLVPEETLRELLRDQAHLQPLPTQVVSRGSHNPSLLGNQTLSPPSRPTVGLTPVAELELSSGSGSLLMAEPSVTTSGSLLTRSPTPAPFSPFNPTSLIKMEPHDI
ETV6, sequence (P41212 whole entry): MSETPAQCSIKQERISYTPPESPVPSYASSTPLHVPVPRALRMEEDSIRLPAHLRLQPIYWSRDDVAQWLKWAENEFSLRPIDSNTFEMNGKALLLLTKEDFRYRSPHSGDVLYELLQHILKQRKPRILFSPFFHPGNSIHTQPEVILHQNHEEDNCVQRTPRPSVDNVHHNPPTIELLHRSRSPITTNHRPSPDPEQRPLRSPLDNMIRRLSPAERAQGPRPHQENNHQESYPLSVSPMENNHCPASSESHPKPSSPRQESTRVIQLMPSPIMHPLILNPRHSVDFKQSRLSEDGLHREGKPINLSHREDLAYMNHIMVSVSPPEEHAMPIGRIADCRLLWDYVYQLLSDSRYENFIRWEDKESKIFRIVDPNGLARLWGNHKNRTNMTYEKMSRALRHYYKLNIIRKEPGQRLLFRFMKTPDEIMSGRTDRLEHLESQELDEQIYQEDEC

| Sequence | binding signal (FEV) | binding signal (ETV5) | binding signal (SPIC) | binding signal (ELF4) | binding signal (ELK4) | binding signal (ETV2) | binding signal (ELF3) | binding signal (ETV1) | binding signal (ERF) | binding signal (ETV3L) | binding signal (ETS2) | binding signal (SPDEF) | binding signal (ETV7) | binding signal (ELF5) | binding signal (ETV3) | binding signal (ETV6) |
| --- | --- | --- | --- | --- | --- | --- | --- | --- | --- | --- | --- | --- | --- | --- | --- | --- |
| GACATC | 1.73 fold enrichment (6-mer frequency, TF over GST control) | 1.3 fold enrichment (6-mer frequency, TF over GST control) | 1.26 fold enrichment (6-mer frequency, TF over GST control) | 1.26 fold enrichment (6-mer frequency, TF over GST control) | 1.34 fold enrichment (6-mer frequency, TF over GST control) | 1.31 fold enrichment (6-mer frequency, TF over GST control) | 1.23 fold enrichment (6-mer frequency, TF over GST control) | 1.33 fold enrichment (6-mer frequency, TF over GST control) | 1.22 fold enrichment (6-mer frequency, TF over GST control) | 1.27 fold enrichment (6-mer frequency, TF over GST control) | 1.31 fold enrichment (6-mer frequency, TF over GST control) | 1.57 fold enrichment (6-mer frequency, TF over GST control) | 1.31 fold enrichment (6-mer frequency, TF over GST control) | 1.35 fold enrichment (6-mer frequency, TF over GST control) | 1.33 fold enrichment (6-mer frequency, TF over GST control) | 1.33 fold enrichment (6-mer frequency, TF over GST control) |
| CCCCGG | 1.38 fold enrichment (6-mer frequency, TF over GST control) | 1.27 fold enrichment (6-mer frequency, TF over GST control) | 1.07 fold enrichment (6-mer frequency, TF over GST control) | 1.2 fold enrichment (6-mer frequency, TF over GST control) | 1.31 fold enrichment (6-mer frequency, TF over GST control) | 1.24 fold enrichment (6-mer frequency, TF over GST control) | 1.09 fold enrichment (6-mer frequency, TF over GST control) | 1.29 fold enrichment (6-mer frequency, TF over GST control) | 1.34 fold enrichment (6-mer frequency, TF over GST control) | 1.24 fold enrichment (6-mer frequency, TF over GST control) | 1.17 fold enrichment (6-mer frequency, TF over GST control) | 1.28 fold enrichment (6-mer frequency, TF over GST control) | 1.18 fold enrichment (6-mer frequency, TF over GST control) | 1.3 fold enrichment (6-mer frequency, TF over GST control) | 1.43 fold enrichment (6-mer frequency, TF over GST control) | 1.21 fold enrichment (6-mer frequency, TF over GST control) |
